Source: PubChem (NMMLSC)
CIT2-GFP yeast: modulators of CIT2-GFP expression in yeast, primary screen, S. cerevisiae, GFP fusion, multiplex flow cytometry, MLPCN library; GFP response vs DMSO, % at 10 µM; S. cerevisiae CIT2-GFP strain, 3 h; 100 means same as DMSO wells; hit rate 0.065% among 320,000;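 active = GFP response relative to DMSO above a set limit, near the screen mean plus 3 SD, cut at about 150% in these data; inconclusive = Fewer than 70 cells measured for a yeast strain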;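 also: ratio of well median GFP fluorescence to mean of DMSO wells on the plate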
MEP2 TOR yeast: modulators of MEP2-GFP levels in yeast, primary screen, S. cerevisiae, multiplex flow cytometry, MLPCN library. S. cerevisiae MEP2-GFP strain, 3 h; 100% = DMSO control level. AID 2016, 2009. hit rate 0.51% among 330,000. GFP response vs DMSO, % at 10 µM;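 active = GFP response versus DMSO above a set limit, roughly screen mean plus 3 SD, cut at about 180% in these data; inconclusive = fewer than 70 cells counted for a yeast strain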;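 also: median GFP fluorescence of the barcode-gated MEP2-GFP cells per well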
RPL19A TOR yeast: RPL19A-GFP expression modulators in yeast, primary screen, cell-based, S. cerevisiae, multiplex flow cytometry, MLPCN. S. cerevisiae RPL19A-GFP strain, 3 h; stronger effect = lower value. percent response vs DMSO, % at 10 µM. hit rate 0.3% among 330,000;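 active = percent response vs DMSO below 50%; inconclusive = fewer than 70 events counted for the yeast strain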;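 also: median channel GFP fluorescence of the barcoded RPL19A-GFP strain; ratio of sample median GFP to plate DMSO average so 100% = DMSO; lower means less RPL19A-GFP as with rapamycin TOR inhibition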
DSG3 Ab inh: inhibitors of pemphigus antibody binding to DSG3, primary screen, biochemical, bead-based, flow cytometry, scFv-GFP. DSG3-coupled beads, scFv-anti-DSG3-GFP binding; stronger effect = lower value. binding (percent of control), % at 10 µM. Desmoglein-3 (Homo sapiens), P32926. hit rate 0.48% among 310,000;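 active = binding more than 3 SD below its plate's average and above zero; inconclusive = below that plate limit but binding exactly zero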
AGP1 TOR yeast: modulators of AGP1-GFP expression in yeast TOR pathway, primary screen, cell-based, multiplex flow cytometry, S. cerevisiae, MLPCN library; GFP response vs DMSO, % at 10 µM; hit rate 0.02% among 320,000; 3 h; GFP as percent of DMSO wells;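 active = GFP response relative to DMSO above a set limit, near screen average plus 3 SD, cut at about 150% in these data; inconclusive = fewer than 70 cells counted for the yeast strain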;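 also: median GFP channel fluorescence of the gated AGP1 strain per well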
LAP4-GFP MLPCN: modulators of LAP4-GFP expression in yeast, primary screen, S. cerevisiae, multiplex flow cytometry, MLPCN library. AID 2023, 2009. 3 h; median GFP as percent of DMSO wells. GFP response vs DMSO, % at 10 µM. hit rate 0.34% among 320,000;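 active = GFP response vs DMSO above a set limit, about the screen mean plus 3 SD, cut at about 150% in these data; inconclusive = under 70 cell events counted for the yeast strain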
An asterisk follows results filed as active; u = inconclusive; x = not tested or not shown; [ ] = remark or other dose. Most compounds without a hit are left out; they make up all but 1.2% or so of the library.

SMILES | CIT2-GFP yeast | MEP2 TOR yeast | RPL19A TOR yeast | DSG3 Ab inh | AGP1 TOR yeast | LAP4-GFP MLPCN
COc1ccc(OC)c(NC(=O)NCCc2cccc(Cl)c2)c1 | 100 | 95 | 92 | 75* | 98 | 107
CCC(CC)C(=O)Nc1cccc(C(=O)Nc2ccc(S(N)(=O)=O)cc2)c1 | 100 | 94 | 92 | 98 | 100 | 95
Cc1ccc(S(=O)(=O)N2C[C@H]3C(=O)C[C@@H](c4cccc(Cl)c4)N(S(=O)(=O)c4ccc(C)cc4)[C@H]3C[C@H]2c2ccccc2)cc1 | x | x | x | 97 | x | x
Nn1c(CSc2ccccn2)nc2ccccc2c1=O | u | 261*[may fluoresce violet] | 63 | 94 | u | 57
Cn1c(CO)nc2c3ccccc3ccc21 | 85 | 88 | 95 | 112 | 93 | 93
O=C(CCc1nc(-c2ccccc2F)no1)Nc1cccnc1 | 94 | 94 | 93 | 112 | 107 | 105
CCOc1ccccc1C(=O)Nc1cc(C(=O)NCC(C)C)ccc1Cl | 96 | 96 | 109 | x | 102 | 110
Cc1ccc(NC(=O)N2CCC(NC(=O)c3cccc(F)c3)CC2)cc1 | 103 | 103 | 103 | u | 104 | 91
O=C(Nc1ccc(S(=O)(=O)N2CCOCC2)cc1)c1ccc([N+](=O)[O-])cc1Cl | 101 | 307* | 107 | 97 | 108 | 118
O=C(O)c1cccc2c1C(=O)c1cccc3snc-2c13 | 111 | 110 | 112 | 96 | 106 | 107
Nc1nc(N)c2c(n1)CCCC2 | 97 | 101 | 98 | 90 | 96 | 96
CSc1ccc(NC(=O)N2CCN(c3nc4ccccc4s3)CC2)cc1 | u | 212*[may fluoresce violet] | 60 | 105 | u | 94
O=C(CSc1ncnc2scc(-c3ccccc3)c12)N1CCN(Cc2ccc3c(c2)OCO3)CC1 | u | 198*[may fluoresce violet] | 30*[may fluoresce violet] | 120 | u | 57
O=C(CSc1nc2ccccc2o1)Nc1nc2ccc(Br)cc2s1 | u | 214*[may fluoresce violet] | 61 | 103 | 22 | 90
Cc1cc2ccccc2n1CCNC(=O)c1ccc(S(=O)(=O)N2CCOCC2)cc1 | 97 | 102 | 100 | 83* | 110 | 100
COc1ccc(NS(=O)(=O)c2ccc3nc(COc4ccc5ccccc5c4)[nH]c3c2)cc1 | x | x | x | 94 | x | x
CCCCn1c(SCC(=O)Nc2sc3c(c2C(N)=O)CCC3)nnc1-c1ccccc1 | u | 252*[may fluoresce violet] | 16*[may fluoresce violet] | 102 | u | 79
Cc1cc(Cl)ccc1OCC(=O)N/N=C/c1ccncc1 | 108 | 97 | 101 | 98 | 102 | 93
C=CCN1C(=O)c2ccc(C(=O)N(CC(C)C)c3c(N)n(CCCC)c(=O)[nH]c3=O)cc2C1=O | 108 | 113 | 104 | 76* | 110 | 104
CCOc1ncccc1C(=O)OCC(=O)NCCc1ccccc1 | u | 245*[may fluoresce violet] | 58 | 105 | u | 57
Cc1cc(C)cc(NC(=O)C2C3C=CC4(O3)C2C(=O)N(CCCN2CCCCC2)C4C(=O)NC2CCCCC2)c1 (configuration not stated) | 86 | 93 | 89 | x | 69 | 84
CCN(CC)S(=O)(=O)c1ccc(S(=O)(=O)N(Cc2ccccn2)Cc2ccco2)cc1 | 91 | 94 | 92 | 103 | 94 | 94
CNC(=O)c1c(O)c2cccc3c2n(c1=O)CC3 | 97 | 99 | 104 | 97 | 99 | 99
O=C(CSc1ccsc1[N+](=O)[O-])NC1CCCC1 | u | 204*[may fluoresce violet] | 72 | 87 | u | 76
CCOc1ccc(CC(=O)NNC(=S)NCCc2ccccc2)cc1 | 96 | 111 | 111 | 66* | 101 | 103
CNC(=O)c1ccsc1NC(=O)C1CCCN1S(=O)(=O)c1cccs1 (configuration not stated) | 89 | 97 | 99 | 85 | 111 | 105
Cc1ccc(CCN2CC(C(=O)NCCCN(C)Cc3ccccc3)CC2=O)cc1 (configuration not stated) | 100 | 188* | 97 | 100 | 99 | 86
